Results: PubChem BioAssay (NCI)
Compounds without any hit were thinned out: in the full panel of roughly 83,000, 20% have a hit.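 Cells were grown in 96-well plates and exposed to the test compound at a single concentration for 48 hours; results are reported as percent growth, with values below 10 considered active.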 Calls of active or inactive are those of the source.

system: A549/ATCC NSCLC; test: NCI-60 one-dose screen, 48 h (100 = growth as untreated, 0 = no growth, -100 = all killed); details: 10 µM unless noted

SMILES | growth
CCC(CC)N1C(=O)/C(=c2\sc3n(c2=O)NC2C(N=3)N(CC)C(=O)N2CC)c2ccccc21 (stereo not drawn) | 57.6% (inactive)
CN1CCN(c2ccc(/C=N/Nc3nc4ccccc4c(=O)n3-c3ccccc3)cc2)CC1 | 103% (inactive)
CC1=NC2=NC(=O)/C(=C3/N=C(C)C=C(c4ccccc4)N3N)NN2C(c2ccccc2)=C1 | 109% (inactive)
Nc1ncc(-c2ccc3ncnc(N4CCc5cc(F)c(F)cc54)c3c2)cn1 | 15.6% (inactive)
COc1ccc(Oc2ccc(/C=N/NC(=O)CSc3nc4ccccc4c(=O)n3-c3ccc(Cl)cc3)cc2)cc1 | 47% (inactive)
COc1ccc2c(c1)Oc1nc(N)c(C#N)c(N)c1C2Sc1ccc(C)cc1 (stereo not drawn) | 75.6% (inactive)
CC(=O)C1=C(C)NC(NN)=NC1c1cccc(Cl)c1 (stereo not drawn) | 110% (inactive)
O=C(NNc1nc2cc(F)ccc2n2c(CO)ccc12)c1cnccn1 | 13.6% (inactive)
NC(N)=Nc1ccc(Oc2cccc(NC(N)=Nc3ccc(Br)cc3)c2)cn1 | 53.5% (inactive)
CCOC(=O)C1=NNC(c2ccc(Cl)cc2)C1C(=O)N1C(=S)NC(=O)C1CC(C)C (stereo not drawn) | 110% (inactive)
CC/C(=C/c1c(O)cccc1OC)c1ccc2c(OC)cccc2[o+]1 | 102% (inactive)
Cn1ccnc1C(=O)/C=C/c1ccc(CNC(=O)c2ccc(Cl)cc2)cc1 | 8.09% (active)
COc1c(N2CC3CCCNC3C2)c(F)cc2c(=O)c(C(=O)N/N=C/c3ccc(F)cc3)cn(C3CC3)c12 (stereo not drawn) | 91.5% (inactive)
CN(C)CCNC(=O)c1ccc(-c2nc3ccc4[nH]ncc4c3c3c2CCC3)cc1 | 7.96% (active)
C=C(C=O)[C@@H]1CC[C@]2(COC(C)=O)CC[C@]3(C)C(CC[C@@H]4[C@@]5(C)CC[C@H](OC(C)=O)C(C)(C)[C@@H]5CC[C@]43C)[C@@H]12 (stereo partly drawn) | 36.5% (inactive)
COc1c(N2CC3CCCNC3C2)c(F)cc2c(=O)c(C(=O)N/N=C/c3c[nH]c4ccccc34)cn(C3CC3)c12 (stereo not drawn) | 102% (inactive)
COc1cc(C2N=C(NNc3ccccc3)NC(C)=C2C(C)=O)ccc1O (stereo not drawn) | 95.5% (inactive)
CCCCCc1ccc(S(=O)(=O)Nc2cccc(-c3csc(NC(=O)CNCCN(C)C)n3)c2)cc1 | 84.8% (inactive)
CCCCCc1ccc(S(=O)(=O)Nc2cccc(-c3csc(NC(=O)CCCCCN4CCN(CCO)CC4)n3)c2)cc1 | 74.5% (inactive)

SMILES | growth
CS(=O)(=O)Nc1cc(-c2ccc3ncc(C#N)c(NCc4ccccc4O)c3c2)cnc1Cl | 15.8% (inactive)
CC(=O)N1C(=S)NC(=O)C1CC(C)C (stereo not drawn) | 101% (inactive)
COc1cc(/C=C2\C(=O)Nc3ccccc32)ccc1OCc1ccc(Cl)cc1 | 107% (inactive)
COc1cc2oc(-c3cccc(NC(=O)c4cc(N)ccc4Cl)c3)cc(=O)c2c(OC)c1OC | 103% (inactive)
COc1ccc(Cn2cc3c(c2-c2cc(OC)c(OC)c(OC)c2)CCc2c(CN4CCCC4)noc2-3)cc1 | 25.8% (inactive)
CCCCCc1ccc(S(=O)(=O)Nc2cccc(-c3csc(NCCN4CCN(C)CC4)n3)c2)cc1 | 72.6% (inactive)
CCC1=Cc2cc(OC)ccc2OC12C=Cc1cc(OC)ccc1O2 (stereo not drawn) | 26.5% (inactive)
CCCCCc1ccc(S(=O)(=O)Nc2cccc(-c3csc(NC(=O)CCCCCN4CCN(C)CC4)n3)c2)cc1 | 54.4% (inactive)
N#Cc1cnc2ccc(-c3cnc4[nH]ncc4c3)cc2c1N1CCc2cc(F)c(Cl)cc21 | 9.1% (active)
CC(C)C[C@@H]1N[C@@]2(C(=O)Nc3ccccc32)[C@@H](c2ccc(F)cc2)[C@@H]1C(=O)c1ccc(O)cc1 | 85.1% (inactive)
O=C(NNc1nc2cc(F)cc(F)c2n2cccc12)c1cnccn1 | 15% (inactive)
O=C(NNc1nc2cc(F)c(F)cc2n2cccc12)c1cnccn1 | 24.1% (inactive)
O=C(CNc1nc(-c2cccc([N+](=O)[O-])c2)cs1)Nc1cccc([N+](=O)[O-])c1 | -19% (active)
CC(Nc1c(C#N)cnc2ccc(-c3cnc(N)nc3)cc12)c1ccccc1 (stereo not drawn) | 11.6% (inactive)
C=CCn1c(SCC(=O)Nc2ccc(C(=O)/C=C/c3ccc(Cl)cc3)cc2)nnc1-c1c[nH]c2ccccc12 | 64.8% (inactive)
CCCCCc1ccc(S(=O)(=O)Nc2cccc(-c3csc(NC(=O)CN4CCN(C)CC4)n3)c2)cc1 | 79.7% (inactive)
O=C(NCc1ncc[nH]1)c1ccc(-c2nc3ccc4[nH]ncc4c3c3c2CCCC3)cc1 | 48.2% (inactive)
Cc1c(Cl)cccc1S(=O)(=O)Nc1ccc2c(c1)C(=O)N(C1CCC(=O)NC1=O)C2=O (stereo not drawn) | 104% (inactive)
COC(=O)C1(C)CCC[C@]2(C)[C@H]3C[C@H]4C(C(C)C)=C[C@]3(CC[C@@H]12)[C@H]1[C@@H]4[C@@H](OC(=O)c2ccco2)CC[C@@H]1OC(=O)c1ccco1 (stereo partly drawn) | 102% (inactive)
